# Source: PubChem BioAssay (EPA / NIEHS)
# Active and inactive are the calls of the source. How the source made its calls: active means hit-call score of the fitted dose curve at least 0.9, where 1 is the maximum; inactive means score below 0.9.
# Test: CCTE_Padilla_ZF_Score.Swim_bladder: CCTE's 144 Hour Post-fertilization zebrafish Assay Score for Swim Bladder Malformation, Padilla Lab (AID 2284408)
# Experimental: CCTE_Padilla_ZF_Phenotype_Score is a whole embryo, multiplexed assay using zebrafish ova exposed for 144 hours post fertilization on a 96-well plate.CCTE_Padilla_ZF_Score.Swim_bladder is one of one assay component(s) measured or calculated from the CCTE_Padilla_ZF_Phenotype_Score assay. It is designed to make measurements of zebrafish development as detected with brightfield microscopy of developing zebrafish embryos.Data from the assay component CCTE_Padilla_ZF_Score.Swim_bladder was analyzed into 1 assay endpoints. This assay endpoint, CCTE_Padilla_ZF_Score.Swim_bladder, was analyzed in the positive analysis fitting direction relative to DMSO as the negative control and baseline of activity. Using a type of viability reporter, gain-of-signal activity can be used to understand changes in developmentals as they relate to the whole embryo. To generalize the intended target to other relatable targets, this assay endpoint is annotated to the zebrafish development intended target family, where the subfamily is swim bladder morphogenesis.
# Zebrafish husbandry: Wild type adult zebrafish (Danio rerio; undefined outbred stock obtained from Aquatic Research Organisms, Hampton, NH, 03842) were housed in an AAALAC-approved animal facility at 28C with a 14:10 h light: dark cycle (lights on at 08:30 h). Adult fish (2-3 females per male; density = 15-20 adults per tank) were kept in one of several 9-liter (L) flow-through colony tanks (Aquaneering Inc., San Diego, CA). All adults in a colony tank were placed in a 2 L (static) breeding tank (Aquatic Habitats, Apopka, FL) one hour prior to light onset. Typically, adults from two to three colony tanks were mated on the same day. Two hours after light onset the adults were returned to the colony tank. All embryos were gathered from each breeder tank, pooled, and placed in a 28C water bath for 2 h, followed by two washes with 0.06% bleach (v/v) in 10% Hanks' Balanced Salt Solution (13.7 mM NaCl 0.54 mM KCl, 25 uM Na2HPO4, 130 uM CaCl2 100 um MgSO4 and 420 um NaHCO3,), hereafter referred to as Hanks' solution, for 5 min in order to remove any residual bacteria or fungi. Immediately following washing, the embryos were examined, and healthy embryos were separated from dead or unfertilized eggs and moved into fresh Hanks'. Chemical exposures: Zebrafish embryos were exposed in 96-well plates. Between 6- and 8-hours post fertilization (hpf), healthy embryos (with chorions) were transferred, one embryo per well, into 96 well (0.5 mL) microtiter plates (Cell Culture-Treated, Flat-Bottom Microplate 96 well [Corning Costar, Kennebunk, ME; Cat 09-761-145]) filled with 200 uL of Hanks' solution. A random number generator was used to assign the order in which the rows of embryos were plated in 96 well plates each week. After plating, the embryos were dosed with 0.8 uL of the chemical dosing solution then immediately sealed with AlumaSeal II (Excel Scientific Inc, Victorville, CA) to prevent volatilization of the chemicals, and then placed in a leakproof secondary container. These containers were placed in an incubator maintained on a 14:10 h light: dark cycle at 26C for rearing. On 5 dpf, live larvae were gently moved out of the plate with test chemicals and into a new 96 well mesh plate (Millipore Corp., Bedford, MA) with just the Hanks' solution. Once within the mesh well plate, the animals were rinsed with 400 uL of fresh Hanks' three times, and then the plates were covered with a non-adhesive material (Microseal A, BioRad, Hercules, CA), plate lid added, and then plate sides wrapped in Parafilm (PM992, Bermis Company, Neenah, WI), and returned to the incubator. […]
SMILES,outcome,AC50
FC(F)(F)COC(OCC(F)(F)F)OCC(F)(F)F,inactive,
FC(F)=C(F)C(F)(F)C(F)(F)C(F)(F)C(F)(F)C(F)(F)C(F)(F)F,inactive,
O=S(=O)(O)CCC(F)(F)C(F)(F)C(F)(F)C(F)(F)C(F)(F)C(F)(F)F,inactive,
FC(F)C(F)(F)COCC1CO1 (stereo not given),,32.2 µM (active)
OCCC(F)(F)C(F)(F)C(F)(F)C(F)(F)F,inactive,
C[Si](C)(C)C(F)(F)C(F)(F)C(F)(F)F,inactive,
NCC(F)(F)C(F)(F)C(F)(F)C(F)(F)F,inactive,
FC(F)(F)C(F)(F)C(F)(F)C(F)(F)C(F)(F)C(F)(F)I,inactive,
OC(O)(C(F)C(O)(O)C(F)(F)F)C(F)(F)F,,32.1 µM (active)
O=C(Cl)C(F)(F)C(F)(F)C(F)(F)C(=O)Cl,inactive,
